# Measured values from PubChem BioAssay (NCATS).
# Several values for one entry are separate records, joined by “and”; a condition that tells them apart may be missing. Identical values can stand only once. Inconclusive results are not listed. Activity calls are given as the source filed them. Unless noted, calls follow the shape of the dose curve; as a rule, active = well fitted inhibition curve with a large enough effect; inconclusive = small, poorly fitted or top-dose-only effect; inactive = flat fitted curve, though single readings scatter.
# Legend:
# [1] = qHTS profiling for inhibitors of Plasmodium falciparum proliferation (AID 504749);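 also: 0% = DMSO vehicle and full inhibition = artemisinin control; nearly all actives have a fitted effect of over 60% in size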; details: P. falciparum in erythrocytes, SYBR Green DNA, 72 h
# Procedure, shortened: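 SYBR Green fluorescence (ex 485 nm, em 535 nm) reports parasite DNA after 72 h compound exposure of infected red cells at 0.3% parasitemia, 2.5% hematocrit; signal normalized to 0.29 uM artemisinin and vehicle wells.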
# [2] = qHTS for identification of novel therapeutic agents for treatment of microphthalmiaassociated transcription factor (MiT) renal cell carcinoma (RCC) (AID 1963991; calls by dose curve; also: potency is read from the fitted curve at half-maximal effect); details: CellTiter-Glo, 48 h; for z-score: stronger effect = lower value; for Potency: active = Z-AUC below -0.8 in all three lines
# Procedure, shortened: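 Curves over 11 concentrations were fitted to CellTiter-Glo luminescence, scaled between empty wells (0%) and DMSO (100%) viability. Cells were UOK109, UOK124 and UOK145 TFE3-fusion RCC lines at 500/well, exposed 48 hours at 37 C.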
# [3] = at 28.7 µM (top of the series), parasite line A
# [4] = at 28.7 µM (top of the series), parasite line B
# [5] = TFE3-RCC UOK109 viability, measured here: UOK109 Z-AUC
# [6] = TFE3-RCC viability, measured here: UOK124 Z-AUC
# [7] = TFE3-RCC viability, measured here: UOK145 Z-AUC
# [8] = at 12.8 µM (top of the series), parasite line A
# [9] = at 12.8 µM (top of the series), parasite line B
smiles,measurement,setting,value
O=C1Nc2ccc(Cl)cc2C(C#CC2CC2)(C(F)(F)F)O1 (stereo not given),"activity, negative = inhibition",[1]; [3],-18.6% (inactive)
same,"activity, negative = inhibition",[1]; [4],0.376% (inactive)
CCN(CC)CCNC(=O)c1ccc(N)cc1,"activity, negative = inhibition",[1]; [3],6.98% (inactive)
same,"activity, negative = inhibition",[1]; [4],5.88% (inactive)
CC(C)(C)OC(=O)N[C@H]1CCCCCC=C[C@@H]2C[C@@]2(C(=O)NS(=O)(=O)C2CC2)NC(=O)[C@@H]2C[C@@H](OC(=O)N3Cc4cccc(F)c4C3)CN2C1=O,z-score,[2]; [5],0.6
same,z-score,[2]; [6],0.826
same,z-score,[2]; [7],2.04
NC(N)=Nc1nc(CSCC/C(N)=N/S(N)(=O)=O)cs1,"activity, negative = inhibition",[1]; [3],-15% (inactive)
same,"activity, negative = inhibition",[1]; [4],4.88% (inactive)
Cc1cccc(C)c1OCC(C)N (stereo not given),"activity, negative = inhibition",[1]; [3],7.67% (inactive)
same,"activity, negative = inhibition",[1]; [4],-7.13% (inactive)
COc1ccc2c3c1OC1C[C@@H](O)C=C[C@@]31CCN(C)C2 (stereo not given in full),z-score,[2]; [5],0.657
same,z-score,[2]; [6],0.378
same,z-score,[2]; [7],-0.117
O=C(O)Cc1cccc2ccccc12,"activity, negative = inhibition",[1]; [3],12.1% (inactive)
same,"activity, negative = inhibition",[1]; [4],6.39% (inactive)
CCC(CC)[C@H](NC(C)=O)[C@@H]1[C@H](O)[C@@H](C(=O)O)C[C@@H]1N=C(N)N,z-score,[2]; [5],0.127
same,z-score,[2]; [6],-0.172
same,z-score,[2]; [7],-0.0122
CN(C)CCC(c1ccccc1)c1ccccn1 (stereo not given),"activity, negative = inhibition",[1]; [3],8.91% (inactive)
same,"activity, negative = inhibition",[1]; [4],5.22% (inactive)
CCN(CC)C(=O)c1ccc(O)c(OC)c1,"activity, negative = inhibition",[1]; [8],6.06% (inactive)
same,"activity, negative = inhibition",[1]; [9],6.5% (inactive)
same,"activity, negative = inhibition",[1]; [3],14.7% (inactive)
same,"activity, negative = inhibition",[1]; [4],-14.5% (inactive)
COc1cc(N2CCC(N3CCN(C)CC3)CC2)ccc1Nc1ncc(Cl)c(Nc2ccccc2S(=O)(=O)C(C)C)n1,Potency,[2]; TFE3-RCC UOK109 viability,14.8 µM (active)
same,z-score,[2]; [5],-1.55
same,z-score,[2]; [6],-1.62
same,z-score,[2]; [7],-1.41
CCN(CC)CCOC(=O)c1ccc(N)cc1,"activity, negative = inhibition",[1]; [8],-0.702% (inactive)
C[C@]12CC[C@@H]3c4ccc(O)cc4CC[C@H]3[C@H]1C[C@@H](O)[C@H]2O,z-score,[2]; [5],1.3
same,z-score,[2]; [6],0.473
same,z-score,[2]; [7],0.59
COc1ccccc1N1CCN(CCCNc2cc(=O)n(C)c(=O)n2C)CC1,"activity, negative = inhibition",[1]; [3],-3.41% (inactive) and -6.84% (inactive)
same,"activity, negative = inhibition",[1]; [4],-11.7% (inactive) and -0.932% (inactive)
NCCS,"activity, negative = inhibition",[1]; [3],9.12% (inactive)
same,"activity, negative = inhibition",[1]; [4],7.21% (inactive)
O=C(NCCN1CCOCC1)c1ccc(Cl)cc1,"activity, negative = inhibition",[1]; [3],9.62% (inactive)
same,"activity, negative = inhibition",[1]; [4],3.61% (inactive)
CCOC(=O)O[C@]1(C(=O)OCCl)CC[C@@H]2[C@H]3CCC4=CC(=O)C=C[C@]4(C)[C@@H]3[C@@H](O)C[C@@]21C,z-score,[2]; [5],0.509
same,z-score,[2]; [6],0.837
same,z-score,[2]; [7],2.11
same,"activity, negative = inhibition",[1]; [3],-7.57% (inactive)
same,"activity, negative = inhibition",[1]; [4],4.48% (inactive)
CC[C@H]1OC(=O)[C@H](C)[C@@H](O[C@H]2C[C@@](C)(OC)[C@@H](O)[C@H](C)O2)[C@H](C)[C@@H](O[C@@H]2O[C@H](C)C[C@H](N(C)C)[C@@H]2O)[C@](C)(O)C[C@@H](C)CN(C)[C@H](C)[C@@H](O)[C@]1(C)O,z-score,[2]; [5],-4
same,z-score,[2]; [6],0.7
same,z-score,[2]; [7],0.923
O=C(OCC#CCSc1nnc(-c2cccc3ccccc23)o1)c1cc2ccccc2s1,z-score,[2]; [5],0.144
same,z-score,[2]; [6],0.66
same,z-score,[2]; [7],0.162
O=C(O)c1cc(-c2ccccc2)nc2ccccc12,"activity, negative = inhibition",[1]; [3],-2.25% (inactive)
same,"activity, negative = inhibition",[1]; [4],7.48% (inactive)
CC=CC(=O)N(CC)c1ccccc1C,z-score,[2]; [5],1.15
same,z-score,[2]; [6],0.231
same,z-score,[2]; [7],0.523
C[N+]1(C)[C@@H]2CC(OC(=O)[C@H](CO)c3ccccc3)C[C@H]1[C@H]1O[C@@H]12 (stereo not given in full),z-score,[2]; [5],0.318
same,z-score,[2]; [6],0.652
same,z-score,[2]; [7],0.553
CC(=O)c1ccc(S(=O)(=O)NC(=O)NC2CCCCC2)cc1,"activity, negative = inhibition",[1]; [3],3.57% (inactive)
same,"activity, negative = inhibition",[1]; [4],7.49% (inactive)
CC(=O)CCCCn1c(=O)c2c(ncn2C)n(C)c1=O,"activity, negative = inhibition",[1]; [8],-2.51% (inactive)
same,"activity, negative = inhibition",[1]; [9],2.9% (inactive)
CCCCCN(C)CCC(O)(P(=O)(O)O)P(=O)(O)O,z-score,[2]; [5],0.34
same,z-score,[2]; [6],0.128
same,z-score,[2]; [7],0.245
same,"activity, negative = inhibition",[1]; [3],13.8% (inactive)
same,"activity, negative = inhibition",[1]; [4],15.2% (inactive)
CCN1CCC[C@H]1CNC(=O)c1cc(S(N)(=O)=O)ccc1OC,"activity, negative = inhibition",[1]; [3],7.08% (inactive)
same,"activity, negative = inhibition",[1]; [4],23% (inactive)
O=C1NCC2(CCN(CCc3ccccc3)CC2)O1,"activity, negative = inhibition",[1]; [3],12% (inactive)
same,"activity, negative = inhibition",[1]; [4],1.55% (inactive)
C[N+](C)(C)CCCCCC[N+](C)(C)C,"activity, negative = inhibition",[1]; [3],4.23% (inactive)
same,"activity, negative = inhibition",[1]; [4],5.66% (inactive)
Nc1ncnc2c1ncn2[C@@H]1O[C@@H](CO)[C@H](O)[C@H]1O,z-score,[2]; [5],0.834
same,z-score,[2]; [6],0.529
same,z-score,[2]; [7],0.73
CC(=NNC(=S)N1CCC1)c1ccccn1,Potency,[2]; TFE3-RCC UOK109 viability,0.00332 µM (active)
same,z-score,[2]; [5],-4
same,z-score,[2]; [6],-1.96
same,z-score,[2]; [7],-2.39
O=c1[nH]cnc2c1ncn2[C@H]1CC[C@@H](CO)O1,"activity, negative = inhibition",[1]; [3],-0.993% (inactive)
same,"activity, negative = inhibition",[1]; [4],7.28% (inactive)
C[C@H]1[C@H](NC(=O)C(=NOC(C)(C)C(=O)O)c2csc(N)n2)C(=O)N1S(=O)(=O)O,z-score,[2]; [5],1.25
same,z-score,[2]; [6],0.648
same,z-score,[2]; [7],1.65
